This is part of a sample that, as a whole, favours compounds with a hit. Of some 83,000 tested, about 20% had one in any assay.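 Compound tested at a single concentration for 48 hours in 96-well plates; a percent growth value below 10 was scored as active.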 A number with no mark means an inactive call. The source made the active and inactive calls.
Legend:
Assay in all cases: NCI-60 one-dose screen, 48 h (100 = growth as untreated, 0 = no growth, -100 = all killed)
Details in all cases: 10 µM unless noted
[1] = tested on: T-47D breast
[2] = tested on: BT-549 breast
[3] = tested on: MDA-MB-435 melanoma
[4] = tested on: SW-620 colon
[5] = tested on: MCF7 breast
[6] = tested on: HCT-116 colon
[7] = tested on: HCC-2998 colon
[8] = tested on: KM12 colon

SMILES | growth [1] | growth [2] | growth [3] | growth [4] | growth [5] | growth [6] | growth [7] | growth [8]
CCCCCCCCC(=O)Nc1ccc(O)cc1 | 88.7% | 80.5% | 98.3% | 103% | 97.9% | 101% | 83.7% | 90.9%
Cc1nn(-c2ccccc2)c(N)c1N=C1NC(=O)/C(=C/c2ccc(Cl)cc2)S1 | 74.4% | 75.8% | 66.9% | 82.2% | 70.9% | 83.6% | 121% | 78.3%
CC(O)c1cc[cH-]c1.[Fe+2].c1cc[cH-]c1 (configuration not stated) | 101% | 95.5% | 104% | 103% | 103% | 94.1% | 109% | 103%
O=CN/N=C/c1ccc(Cl)c([N+](=O)[O-])c1 | 25.3% | 42.6% | 18.9% | 17.6% | 6.05% (active) | 16.2% | 27.2% | 7.24% (active)
CCCNC(=O)Oc1ccc(/C(=C(/C)Cc2ccc(OC)cc2)c2ccc(OCCN3CCCC3)cc2)cc1 | 37% | 82.7% | 65.8% | 77.7% | 25.3% | 48.8% | 62.5% | 78.7%
CCCCCCCCCCC(C[N+](C)(C)C/C=C/c1ccccc1)C(O)c1ccccc1 (configuration not stated) | 10.3% | -6.83% (active) | -66% (active) | 2.5% (active) | -66.9% (active) | -87.7% (active) | 7.77% (active) | -97.5% (active)
COc1ccc(C(O)(c2ccccc2)C(C(=O)O)c2ccccc2)cc1 (configuration not stated) | 86% | 94.7% | 117% | 107% | 114% | 97.2% | 102% | 93.9%
COc1ccc(/C=C/C(=O)/C=C/c2cc3ccccc3[nH]c2=O)cc1 | 57.1% | 64.9% | 13.6% | 36.4% | 14.5% | -30.8% (active) | 96.7% | 27.6%
COc1ccc2c(c1)/C(=C1/S/C(=N/c3nnc(C)s3)NC1=O)C(=O)N2Cc1ccc(Br)cc1 | 22% | 42.9% | 39.3% | 44.5% | 35.1% | 19.7% | 46.1% | 27.7%
CC(=O)CC(=O)OC/C=C(/C)CCC=C(C)C | 123% | 102% | 114% | 105% | 99.6% | 98.9% | 97.2% | 105%
COc1ccc(C2C3(C#N)C(N)=NC(=C(C#N)C#N)C23C#N)cc1OC (configuration not stated) | 110% | 93.3% | 107% | 106% | 108% | 112% | 122% | 118%
O=C(CCl)c1ccc2c(c1)CCCC2 | 87.9% | 83.5% | 111% | 82.6% | 86.5% | 84.2% | 111% | 107%
Cc1c(CN(C)C)cc(C(C)C)cc1C(C)C | 131% | 118% | 111% | 104% | 96.7% | 104% | 104% | 114%
COc1cc2ncnc(-n3ncc4cc(NC(=O)Nc5ccc(Cl)c(Cl)c5)ccc43)c2cc1OC | -0.727% (active) | -26.9% (active) | -31.1% (active) | -32.4% (active) | -34.8% (active) | 23.9% | 15.4% | 0.483% (active)
CCOc1ccc(/C=N/NC(=O)c2cccc3ccccc23)cc1OCC | 86.1% | 86.5% | 111% | 105% | 92.9% | 103% | 105% | 103%
C=CCSc1nnc(COc2ccc3c(C)c(Cc4ccccc4)c(=O)oc3c2C)o1 | 96% | 100% | 103% | 99.2% | 95.7% | 95.6% | 104% | 101%
CCCCCSc1ccc2nc(NC(=O)OCC)sc2c1 | 29.7% | 37.2% | -47% (active) | 19.6% | 13.9% | 26% | 55% | 19.7%

SMILES | growth [1] | growth [2] | growth [3] | growth [4] | growth [5] | growth [6] | growth [7] | growth [8]
COC(=O)CC(=O)C(=O)OC | 99.9% | 101% | 120% | 104% | 97.6% | 93.4% | 104% | 106%
COc1cc(C(=O)Nc2ccc(N(C)C)cc2)cc(OC)c1OC | 91.1% | 96.7% | 1.26% (active) | 85.9% | 77.8% | 89% | 92.1% | 81%
O=C(Nc1ccc(Cl)c(Cl)c1)O/N=C\c1c(Cl)ccc([N+](=O)[O-])c1Cl | -46.8% (active) | -6.07% (active) | -31% (active) | -79.3% (active) | -62.9% (active) | -83.5% (active) | -64.7% (active) | -71.8% (active)
Nc1cc2c(cc1Br)[nH]c(=O)c1ccccc12 | 29.6% | 65.1% | -42.6% (active) | 61% | 15.9% | 19.2% | 68% | 26.2%
N=C(N)c1ccc(-c2ccc(-c3cc(Cl)cc(Cl)c3)s2)cc1 | -54% (active) | -45.7% (active) | -90.2% (active) | -70.9% (active) | -72.5% (active) | -78.7% (active) | -65.2% (active) | -77.4% (active)
Oc1ccc([S+](c2ccc(O)cc2)c2ccc(O)cc2)cc1 | 107% | 107% | 107% | 107% | 98.8% | 107% | 106% | 107%
COc1ccc(-c2nc(SCC(C)C)nc(Nc3ccc(C(=O)O)cc3)c2C#N)cc1 | 87.3% | 85.6% | 99.5% | 102% | 67.2% | 85.1% | 97.7% | 91.8%
OCCN1CCN(CC/C=C2/c3ccccc3Sc3ccc(C(F)(F)F)cc32)CC1 | 62.5% | 75.2% | 35.2% | 83.5% | 56.6% | 41.5% | 21.4% | 63.4%
Nc1ccc(S(=O)(=O)c2ccc(NO)cc2)cc1 | 96.9% | 80% | 97.3% | 104% | 95.1% | 98.9% | 92.6% | 116%
CCCC(C)c1cc(Cc2cc(Cl)cc(Cl)c2O)c(O)c(Cc2cc(Cl)cc(Cl)c2O)c1 (configuration not stated) | 6.27% (active) | -14.9% (active) | 7.24% (active) | 12.9% | 4.88% (active) | 4.58% (active) | 8.08% (active) | 9.12% (active)
O=C(/C=C1\C(=O)N(Cc2ccccc2)c2ccccc21)c1ccc(OCCN2CCCCC2)cc1 | -56.3% (active) | 80.4% | 96.1% | -45.7% (active) | 3.98% (active) | -3.84% (active) | 93.8% | 80.6%
O=C(O)CS(=O)c1ccc(Cl)cc1 (configuration not stated) | 101% | 99.8% | 102% | 106% | 101% | 97.6% | 97.1% | 103%
CCOC(=O)C1CCCN1C(=O)C1(NC(C)=O)CCCC1 (configuration not stated) | 100% | 95.5% | 103% | 99.6% | 99.3% | 96.4% | 108% | 91.2%
CC(C)OC(=O)Nn1cnc2ccccc21 | 114% | 116% | 110% | 111% | 120% | 87.4% | 105% | 114%
O=C(/C=C\c1ccc(NCc2ccc(C(=O)O)cc2)cc1)CCl | -22.8% (active) | 64.3% | 89.5% | 3.72% (active) | 24% | -15.3% (active) | 97.5% | 98.2%
CCN(CC)CCNc1ncnc2c1cnn2-c1ccc(Cl)cc1 | 65% | 95.1% | -34.8% (active) | 63% | 75% | 77.8% | 82.7% | 67.5%
CNc1nc2ncn(C)c2c(=O)[nH]1 | 91.4% | 88.7% | 94.6% | 95.7% | 96% | 100% | 90.7% | 86.8%

From PubChem BioAssay (NCI)
